MARV entry inh – blocks Marburg virus binding to or entry into cells | Marburg virus pseudotyped entry inhibition, cell reporter | 300,000 compounds, 1.8% hits | Potency, µM (highest dose often 37.8 µM), usual class: inhibitors | AID 540276; calls by dose curve; tested in HEK293 cells
LASV entry inh – inhibitors of Lassa virus binding or cell entry | Potency, µM (top dose mostly 37.9 µM), actives largely listed as inhibitors | AID 540256 | 300,000 compounds, 1.2% hits | Lassa virus pseudotype entry inhibition, cell reporter; calls by dose curve; tested in HEK293 cells; further: nearly all actives have a fitted effect of over 50% in size
Vaccinia mCherry – inhibitors of vaccinia virus infection (mCherry reporter signal); Vaccinia virus mCherry reporter infection, fluorescence; Potency, µM (doses to about 36.5 µM), usual class: inhibitors; 310,000 compounds, 0.63% hits; AID 720579; calls by dose curve; tested in A549 cells; further: nearly all actives have a fitted effect of over 35% in size
FMDV inh – antivirals against foot and mouth disease virus; FMDV antiviral cell-based qHTS; 410,000 compounds, 1.2% hits; Potency, µM (highest dose often 57.9 µM), most hits filed as inhibitors; AID 1159524; calls by dose curve; tested in HEK293T cells; further: read-out not given here; nearly all actives have a fitted effect of over 45% in size
VACV Venus inh – inhibitors of vaccinia virus (Venus reporter); Vaccinia virus Venus reporter expression, fluorescence; Potency, µM (series often up to 36.5 µM), hits mostly inhibitors; 330,000 compounds, 0.46% hits; calls by dose curve; tested in A549 cells; further: nearly all actives have a fitted effect of over 30% in size
HCMV inh – blocks human cytomegalovirus replication. 410,000 compounds, 4.5% hits. activity change, negative = inhibition, % at 57.5 µM. HFF cells, HCMV-luciferase reporter, 72 h; hits give low values; in the data active means activity change below about -60%; inconclusive means no clear call, values can overlap the other calls; inactive means above about -39%
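Luciferase read-out from HCMV-luciferase-infected HFFs (MOI 1 PFU/cell) 72 h post infection at 37C; compounds added after 16 h cell attachment; activity normalized between buffer-only basal and Salinomycin (10uM) inhibitor controls.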
Hits are given with their value; n = inactive; u = inconclusive; x = not tested or not shown; [ ] = remark or other dose. An excerpt weighted towards active compounds, which were near 6.5% of everything screened.

SMILES	MARV entry inh	LASV entry inh	Vaccinia mCherry	FMDV inh	VACV Venus inh	HCMV inh
O=C(CSc1ncnc2scc(-c3ccccc3)c12)N1CCN(c2ccccc2F)CC1	u	u	n	u	n	u
CCOc1ccc(NS(=O)(=O)c2ccc3[nH]cc(C(=O)N(C)C4CCCCC4)c(=O)c3c2)cc1	x	n	n	n	n	n
Cc1ccc(NC(=O)C(c2ccccc2)N(C)C)cc1Cl (stereo unspecified)	11µM	u	n	n	n	x
C=CC(=O)N1C/C(=C/c2ccc(Cl)cc2)C(=O)/C(=C\c2ccc(Cl)cc2)C1	u	2.24µM	2.82µM	8.91µM	5.62µM	-100.0
O=c1c2cn[nH]c2nc(SCc2cc(=O)n3cc(Br)ccc3n2)n1-c1ccc(Br)cc1	u	n	u	n	u	-72
O=C(C[n+]1ccc(/C=N/O)cc1)N(Cc1ccccc1)Cc1ccccc1	n	n	n	n	n	-68
COC(=O)[C@]12C[C@H](CC(=O)NCc3cccc4ccccc34)C(=O)N(CCc3ccc(OC)c(OC)c3)C1=C[C@H](C(C)(C)C)O[C@@H]2C	x	x	x	x	x	n
CC(=O)c1ccccc1NC(C(=O)Nc1ccc2c(c1)OCCO2)c1cccs1 (stereo unspecified)	x	x	x	x	x	-64
CCC[N+](C)(C)c1ccc(/C=C/c2ccnc3ccccc23)cc1	x	x	n	x	n	x
CCCCCC(O)(c1ccccc1)C(CN1CCOCC1)c1ccccc1 (stereo unspecified)	x	x	x	u	x	-60
CCC(=NCc1ccc2c(c1)OCO2)c1c(O)n(C2CCCCC2)c(=O)[nH]c1=O	u	13µM	x	u	x	u
O=C(/C=C/c1ccccc1)N[C@H]1CC[C@@]23CCCN2C(=O)CCC[C@H]3[C@H]1Cc1ccccc1	x	x	x	x	x	n
Cc1ccc(SC2=C(Sc3ccc(C)cc3)C(=O)c3ccccc3C2=O)cc1	n	n	n	25µM	n	n
Cc1ccccc1Nc1ccc(S(=O)(=O)N2CCOCC2)cc1[N+](=O)[O-]	n	u	n	n	n	n
COc1cc(C(=O)OCCN2CCOCC2)cc(OC)c1OC	n	n	n	x	n	n
COc1ccc(NC(=O)c2ccc(-c3ccc([N+](=O)[O-])cc3)o2)cc1	u	n	n	n	n	-61
CC(=O)NCCNc1ncncc1-c1ccc(N(C)C)cc1	x	x	x	n	x	x
CCCN1C(=O)C[C@H](S(=O)(=O)c2ccccc2)[C@H]1c1ccccc1OC	x	x	x	x	x	n
Cc1cccc(CNc2nc3cnc(-c4ccc(F)cc4)cc3n2C)c1	x	x	x	x	x	n
CC(C)c1ccc(NC(=O)CSc2nnc(-c3ccccc3)n2C)cc1	x	x	n	x	n	x
COC(=O)N/N=C/c1c(C)c(C(=O)c2ccc(F)cc2)n2ccccc12	u	u	n	35µM	n	n
C=CCNC(=O)c1ccc(-c2nc(-c3ccccc3)cs2)cc1	u	u	x	n	x	n
CCCCC[n+]1cccc2c3ccccc3ccc21	x	x	x	u	x	-95
CCn1ncc(CN2CCCC(C(=O)Nc3cccc(-c4cc5ccccc5[nH]4)c3)C2)c1C (stereo unspecified)	u	12.6µM	u	u	u	u
Cc1nc(Nc2ccc(O)cc2)c2c3c(sc2n1)CCCC3	u	u	11µM	n	u	-76
SMILES	MARV entry inh	LASV entry inh	Vaccinia mCherry	FMDV inh	VACV Venus inh	HCMV inh
COc1cc(C(=O)N/N=C(\C)Cc2ccccc2)cc(OC)c1OC	u	u	n	n	n	-91
CNC(=O)CN(c1ccc(C23CC4CC(CC(C4)C2)C3)cc1)S(C)(=O)=O	u	n	n	n	n	-60
CC1CCN(C(=O)C(C)OC(=O)c2ccc(S(C)(=O)=O)c([N+](=O)[O-])c2)CC1 (stereo unspecified)	x	x	n	x	n	x
CCC1CCCCN1CCCNC(=O)C1CCN(Cc2nc(-c3ccc(Cl)cc3)oc2C)CC1 (stereo unspecified)	x	x	x	n	x	x
CCCCC(=O)NC(c1ccccc1Cl)c1ccc2cccnc2c1O (stereo unspecified)	x	x	x	n	x	-96
Cc1cc(S(=O)(=O)NCc2ccncc2)c(C)cc1Br	u	u	n	n	n	-87
C[N+]1(C)CC2=Cc3ccccc3CC2C1 (stereo unspecified)	n	n	n	n	n	u

Compound activity (PubChem BioAssay)
